From PubChem BioAssay (NCI) come the findings set out here.

The structures appear in SMILES notation. About 83,000 compounds went through this panel and 20% of them were active in at least one assay; those are over-represented in the sample as a whole.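 48-hour exposure, single concentration, 96-well plates; percent growth endpoint where 0 means no net growth. Active: below 10.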 A number with no mark means an inactive call. The source made the active and inactive calls.

Among the test systems are NCI-H23 lung; NCI-H226 lung; NCI-H322M lung; NCI-H460 lung; NCI-H522 lung; A549/ATCC NSCLC; COLO 205 colon; DU-145 prostate; K-562 leukemia; MALME-3M melanoma; MDA-MB-231 breast; RXF 393 renal; SF-268 CNS; SF-295 CNS; SF-539 CNS; UACC-257 melanoma; M14 melanoma; HCT-15 colon; HOP-62 NSCLC; 786-0 renal.
Test in all cases: NCI-60 one-dose screen, 48 h (100 = growth as untreated, 0 = no growth, -100 = all killed)
What all share (settings): 10 µM unless noted

For the molecule `O=c1[nH]c(Cl)nc2c1cnn2-c1ccccc1`, the growth in the assay on NCI-H23 lung was 81.3%; in the assay on NCI-H226 lung it was 92.5%; with NCI-H322M lung it was 112%; in the assay with NCI-H460 lung it was 95.3%; in the assay on NCI-H522 lung, 97.1%; with A549/ATCC NSCLC it was 113%. Also, the growth in the assay on COLO 205 colon was 107%; in the assay with DU-145 prostate, 104%; in the assay on K-562 leukemia, 43%; in the assay on MALME-3M melanoma it was 104%; in the assay on MDA-MB-231 breast it was 92.3%; with RXF 393 renal, 111%. Besides, the growth in the assay with SF-268 CNS is 93%; in the assay on SF-295 CNS, 85.2%; with SF-539 CNS it was 77.2%; in the assay on UACC-257 melanoma, 106%; in the assay with M14 melanoma it was 84.9%; in the assay on HCT-15 colon, 94.7%.
On to `Cc1nc(N)[nH]c(=O)c1C`, for which the growth in the assay on NCI-H23 lung was 97.4%; in the assay with NCI-H226 lung it was 97%; with HOP-62 NSCLC, 103%; in the assay with NCI-H460 lung, 106%; with NCI-H522 lung, 102%; in the assay on A549/ATCC NSCLC, 103%. The growth with 786-0 renal is 103%; in the assay with DU-145 prostate, 109%; with K-562 leukemia it was 86.9%; with MALME-3M melanoma it was 156%; in the assay on MDA-MB-231 breast, 102%; in the assay with RXF 393 renal it was 104%. The growth is 114% in the assay with SF-268 CNS; 107% in the assay on SF-539 CNS; 87% in the assay with UACC-257 melanoma; 105% with M14 melanoma; 122% in the assay with HCT-15 colon.
Consider `COc1ccc(C2CC(c3cccc(Nc4ccnc5cc(Cl)ccc45)c3)=NN2C=O)cc1` (stereo unspecified), for which the growth is 10.7% in the assay on NCI-H23 lung; 46.3% in the assay on NCI-H226 lung; 27% in the assay with HOP-62 NSCLC; 11.2% with NCI-H460 lung; -35.5% (active) in the assay with NCI-H522 lung; 25.5% in the assay on A549/ATCC NSCLC. Also, the growth with 786-0 renal was 34.7%; with COLO 205 colon it was -44.3% (active); in the assay with DU-145 prostate it was 2.95% (active); with K-562 leukemia it was 14.4%; in the assay on MALME-3M melanoma, 55.8%; in the assay on MDA-MB-231 breast, 24.3%. The growth was -5.62% (active) with RXF 393 renal; 44.5% with SF-268 CNS; 2.43% (active) in the assay with SF-295 CNS; -1.14% (active) with SF-539 CNS; 63.3% in the assay with UACC-257 melanoma; 25.2% in the assay on M14 melanoma. The growth in the assay on HCT-15 colon is 27.8%.
Turning to `CCCCc1nc(Cl)c(CO)n1Cc1ccc(-c2ccccc2-c2nn[nH]n2)cc1`, the growth with NCI-H23 lung was 106%; with NCI-H226 lung, 99.3%; in the assay on NCI-H460 lung, 108%; in the assay on NCI-H522 lung, 92.8%; in the assay on A549/ATCC NSCLC, 105%; in the assay on 786-0 renal, 106%. The growth in the assay with COLO 205 colon is 96.6%; in the assay on DU-145 prostate, 110%; in the assay with K-562 leukemia, 105%; in the assay on MALME-3M melanoma it was 101%; with MDA-MB-231 breast, 99.1%; in the assay with RXF 393 renal, 105%. For the same molecule, the growth in the assay on SF-268 CNS is 115%; in the assay with SF-295 CNS it was 99.9%; in the assay on SF-539 CNS, 100%; in the assay with UACC-257 melanoma, 104%; with M14 melanoma it was 101%; with HCT-15 colon, 106%.
In the case of `COC(=O)CCC1=C(C)C(C)=N/C1=C\c1[nH]c(-c2ccc[nH]2)cc1OC`, the growth in the assay on NCI-H23 lung was 0.999% (active); in the assay with NCI-H226 lung it was 20.7%; in the assay with HOP-62 NSCLC, -3.16% (active); in the assay with NCI-H460 lung it was 0.969% (active); in the assay on NCI-H522 lung, -62.7% (active); with A549/ATCC NSCLC, 11.1%. Moreover, the growth is 10.1% in the assay on 786-0 renal; 12.9% in the assay with COLO 205 colon; 9.9% (active) with DU-145 prostate; -16.4% (active) in the assay on K-562 leukemia; -33.4% (active) with MDA-MB-231 breast; 23.3% with RXF 393 renal. In addition, the growth was 25.3% with SF-268 CNS; -44.6% (active) with SF-295 CNS; -9.38% (active) with SF-539 CNS; -1.25% (active) in the assay on UACC-257 melanoma; 9.58% (active) in the assay with M14 melanoma; -2.64% (active) in the assay with HCT-15 colon.
For the molecule `O=C1N(C2CCCCC2)C(=O)N1C1CCCCC1`, the growth in the assay with NCI-H23 lung is 45.1%; with NCI-H226 lung it was 46%; in the assay on NCI-H460 lung, 39%; with NCI-H522 lung, 17.3%; in the assay with A549/ATCC NSCLC, 34.5%; with 786-0 renal, 53.5%. The growth is 62% in the assay with COLO 205 colon; 38.7% in the assay with DU-145 prostate; 55.3% in the assay with K-562 leukemia; -16.9% (active) in the assay with MALME-3M melanoma; 64.3% with MDA-MB-231 breast; 43.2% in the assay with RXF 393 renal. Further, the growth in the assay on SF-268 CNS was 65.3%; in the assay on SF-295 CNS, -27.9% (active); with SF-539 CNS it was 26.5%; with UACC-257 melanoma, 22.8%; in the assay with M14 melanoma, 30.4%; with HCT-15 colon, 52.7%.
For `N#Cc1c(N2CCOCC2)nc2sc3cc(Cl)ccc3n2c1=N`, the growth in the assay on NCI-H23 lung was 88.2%; in the assay with NCI-H226 lung it was 88.3%; with HOP-62 NSCLC, 90.2%; with NCI-H460 lung, 91.4%; in the assay with NCI-H522 lung, 93.7%; with A549/ATCC NSCLC, 102%. The growth in the assay with 786-0 renal was 95.3%; with DU-145 prostate, 110%; with K-562 leukemia it was 106%; with MALME-3M melanoma, 117%; with MDA-MB-231 breast it was 75.9%; with RXF 393 renal it was 72.7%. Besides, the growth with SF-268 CNS was 94.4%; in the assay on SF-295 CNS it was 118%; in the assay with SF-539 CNS, 97.3%; in the assay with UACC-257 melanoma, 103%; with M14 melanoma it was 111%; in the assay with HCT-15 colon, 102%.
